Experimental data: PubChem BioAssay AID1159580 (chemical genetic matrix, 2015)
Among all 5,500 compounds or so, about 2,000 (36%) were called active. Not shown: some 18% with an inconclusive outcome. No stated cut-off is given here; in the data, active means normalized growth mostly below about 0.91 (no sharp cut-off); inconclusive means no clear call, values can overlap the other calls; inactive means mostly above about 0.92. The list shows a part of the results.

Experiment: chemical genetic growth profiling, strain panel (AID 1159580);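 further: tested at 20 µM; growth read once vehicle control cultures reached saturation at 30 °C; 1 = growth at the plate median or of vehicle wells; lower values mean less growth of the strain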
Conditions: S. cerevisiae deletion strains, growth OD

Measured: normalized growth

C=C/C(C)=C\CC1C(C)(O)CCC2C(C)(C)CCCC21C (stereo not given)
inactive: locus YKL068W, hits give low values 0.963
active: locus YAL013W, strain DEP1, hits give low values 0.143 | locus YBR021W, strain FUR4, hits give low values 0.64 | locus YBR229C, strain ROT2, hits give low values 0.316 | locus YCL029C, strain bik1, hits give low values 0.612 | locus YDL035C, strain GPR1, hits give low values 0.139 | locus YDL074C, strain BRE1, hits give low values 0.172 | locus YDL101C, strain DUN1, hits give low values 0.0723 | locus YDL134C, strain PPH21, hits give low values 0.0532 | locus YDL185W, strain tfp1, hits give low values 0.842 | locus YDL192W, strain arf1, hits give low values 0.0743 | locus YDR101C, strain arx1, hits give low values 0.429 | locus YDR150W, strain NUM1, hits give low values 0.289 | locus YDR162C, strain NBP2, hits give low values 0.0609 | locus YDR318W, strain mcm21, hits give low values 0.074 | locus YDR388W, hits give low values 0.121 | locus YDR502C, strain sam2, hits give low values 0.155 | locus YEL061C, strain CIN8, hits give low values 0.154 | locus YER110C, hits give low values 0.118 | locus YER155C, strain BEM2, hits give low values 0.237 | locus YER167W, strain BCK2, hits give low values 0.0638 | locus YGL078C, strain dbp3, hits give low values 0.626 | locus YGL086W, strain mad1, hits give low values 0.105 | locus YGL248W, strain PDE1, hits give low values 0.0559 | locus YGR078C, strain PAC10, hits give low values 0.0661 | locus YGR135W, strain pre9, hits give low values 0.115 | locus YGR229C, strain SMI1, hits give low values 0.0733 | locus YGR252W, strain gcn5, hits give low values 0.255 | locus YHR030C, strain SLT2, hits give low values 0.056 | locus YHR079C, strain IRE1 (second series), hits give low values 0.504 | locus YHR094C, strain hxt1, hits give low values 0.099 | locus YHR129C, strain ARP1, hits give low values 0.159 | locus YHR200W, strain rpn10, hits give low values 0.247 | locus YIL066C, strain RNR3, hits give low values 0.0635 | locus YIL073C, strain SPO22, hits give low values 0.12 | locus YIL125W, strain kgd1, hits give low values 0.128 | locus YIR030C, strain dcg1, hits give low values 0.136 | locus YJL095W, strain BCK1, hits give low values 0.0688 | locus YJL134W, strain LCB3, hits give low values 0.057 | locus YJL168C, strain set2, hits give low values 0.203 | locus YJL187C, strain SWE1 (second series), hits give low values 0.39 | locus YJR043C, strain POL32, hits give low values 0.258 | locus YJR075W, strain HOC1, hits give low values 0.1 | locus YKL009W, strain mrt4, hits give low values 0.833 | locus YKL085W, strain MDH1 (second series), hits give low values 0.0898
